KB-V1 cytotox = KB-V1 MDR subline cytotoxicity; KB-V1 MDR cells viability, CellTiter-Glo, 72 h; AID 1347076; 400,000 compounds, 3.4% hits; Potency, µM (series often up to 46.1 µM), actives largely listed as cytotoxic; note: % is set by controls: 0 for no effect and ±100 for the full control effect; nearly all actives have a fitted effect of over 60% in size
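Following 72 h at 37 degrees C with compound, KB-V1 cell viability was read by CellTiter-Glo luminescence, medium being phenol-red-free DMEM plus 10% FBS; concentration-response parameters came from normalized, curve-fitted qHTS data.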
HT1080 IDH1KD tx = kills HT-1080 cells with IDH1 knockdown; HT-1080 IDH1 knockdown viability, ATP luminescence, 48 h; Potency, µM (highest dose often 46.1 µM), for inactives: at the top dose activity, negative = toxicity, most hits filed as cytotoxic; 360,000 compounds, 2% hits;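 note: 0% = DMSO wells and -100% = cell-free medium wells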
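IDH1KD HT-1080 cells, 750/well, RPMI + 5% FBS; compound pinned after 2 h settling; 48 h, 37 °C; CellTiter-Glo luminescence; % activity normalised to DMSO and no-cell wells; curves fitted, classed by r2 and efficacy.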
HT1080-NT tox = kills 2HG-producing HT-1080-NT fibrosarcoma cells; HT-1080-NT fibrosarcoma viability, CellTiter-Glo ATP luminescence, 48 h; Potency, µM (top dose mostly 46.1 µM), inactives show at the top dose activity, negative = less viability, most hits filed as cytotoxic; 360,000 compounds, 1.6% hits; AID 686970;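 note: NT is the 2HG producing partner of a matched IDH1 knockdown line; 0% = DMSO-treated cells and -100% = media-only wells without cells; nearly all actives have a fitted effect of over 55% in size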
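Fibrosarcoma NT cells, 750 per well in 5% FBS RPMI, were exposed to compound for 48 hours. Viability: CellTiter-Glo luminescence.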
MCF10A rerep = induces DNA re-replication in MCF 10a normal breast cells | MCF 10A DNA re-replication, Hoechst nuclear intensity, 48 h | AID 624296 | Potency, µM (doses to about 46.1 µM), for the others: top-dose activity, positive = re-replication, actives largely listed as activators | 350,000 compounds, 2.9% hits; note: % of control where 0% means no effect; nearly all actives have a fitted effect of over 50% in size
KB-3-1 tox = kills parental KB-3-1 adenocarcinoma cells; KB-3-1 viability, CellTiter-Glo ATP luminescence, 72 h; Potency, µM (highest dose often 46.1 µM), most hits filed as cytotoxic; 400,000 compounds, 1.4% hits; AID 1347075; note: % is set by controls: 0 for no effect and ±100 for the full control effect; nearly all actives have a fitted effect of over 60% in size
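KB-3-1 parental drug-naive adenocarcinoma cells in DMEM/10% FBS, incubated 72 h at 37 C with pin-transferred compounds across a concentration series. Viability by CellTiter-Glo luminescence; concentration-response curves fitted after normalization.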
SW480 rereplic = induces DNA re-replication in SW480 colon adenocarcinoma cells | 340,000 compounds, 1.8% hits | SW480 DNA re-replication, Hoechst DNA content imaging, 48 h | Potency, µM (highest dose often 46.1 µM), inactives show at the top dose re-replication activation, hits mostly activators; note: % of control where 0% means no effect; nearly all actives have a fitted effect of over 55% in size
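Quantitative HTS format with DMSO vehicle controls; 48 hr drug incubation at 37 C, then 40 min Hoechst staining and scanning imager measurement at 405 nm excitation.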
Active calls of the source: *; i = inactive; ? = inconclusive; nt = no result given; ! = not confirmed by another sample; [ ] = remark or other dose. A selection: hits, their analogues and other compounds. The true share with any hit is near 8%. Calls come from the whole dose curve; as a rule, active = well fitted curve in the direction sought with a large enough effect; inconclusive = small, poorly fitted or top-dose-only effect, or another doubt; inactive = no such curve, though single readings can be large; an effect the other way counts as inactive or inconclusive. Potency is the fitted concentration of half-maximal effect.

SMILES	KB-V1 cytotox	HT1080 IDH1KD tx	HT1080-NT tox	MCF10A rerep	KB-3-1 tox	SW480 rereplic
CCN(CC)S(=O)(=O)c1ccc(C(=O)NCCc2cc3c(OC)ccc(OC)c3[nH]c2=O)cc1	7.3µM*	9%	10%	?	i	0%
Cc1cc(=O)[nH]c(SCCc2ccccc2)n1	12µM*	6%	7%	-3%	16µM*	-3%
CC(C)CC(NC(=O)C1CCC(C)CC1)C(=O)OCC(=O)c1ccc(Cl)cc1 (configuration not stated)	i	nt	nt	nt	i	nt
Cc1ccc(-c2csc(NC(=O)CSc3nc4ccccc4[nH]3)n2)cc1	i	-21%	0%	?	i	-5%
O=C(NCCCN1CCN(c2cccc(Cl)c2)CC1)c1ccc2nc(Cc3ccccc3)oc2c1	?	nt	nt	nt	15µM*	nt
CCOC(=O)c1cc2c(c(CCO)n1)[C@@H](CCO)N(S(=O)C(C)(C)C)C2 (some centres not stated)	i	8%	8%	-5%	i	-48%
COC1=CC(=O)c2nc(Cl)ccc2C1=O	?	2.9µM*	3.7µM*	nt	?	nt
O=C(COc1ccc([N+](=O)[O-])cc1)NNC(=O)Nc1ccccc1F	i	3.7µM*	4.1µM*	-1%	i	-4%
NS(=O)(=O)c1ccc(Oc2ccc(S(N)(=O)=O)cc2)cc1	i	1%	6%	-24%	i	-4%
CCc1nn(CCCC(=O)NCc2ccco2)c(=O)c2cc3occc3n12	i	10%	1%	-1%	i	0%
Cc1sc(NC(=O)c2ccc(F)cc2)c(CN2CCCCCC2)c1C	?	-8%	-2%	13%	i	14%
CCCCC(NC(=O)CCc1c(C)c2cc3c4c(oc3c(C)c2oc1=O)CCCC4)C(=O)O (configuration not stated)	i	-8%	-5%	-12%	i	-14%
COc1ccccc1-c1cnc(C(O)c2ccccc2)[nH]1 (configuration not stated)	?	?	-7%	nt	i	nt
CCOc1ccccc1NC(=O)c1c(NC(=O)Cc2ccccc2)sc2c1CCCC2	i	nt	nt	nt	i	nt
CC(=O)Nc1ccc(C(=O)OCC(=O)NCc2ccccc2)cc1	i	26µM*	?	?	?	?
O=C(CSC(=S)N1CCSCC1)c1ccc(Cl)cc1	9.2µM*	-3%	10%	?	8.2µM*	2%
C(=N\Nc1nc2ccccc2[nH]1)/c1ccccc1	?	6%	-1%	3%	i	-1%
C/C(=N\Nc1cc(N2CCCCC2)nc(C)n1)c1ccc(Br)cc1	?	?	?	12µM*	?	?
CCCCCCc1c(O)nc(SCC(=O)O)[nH]c1=O	?	9%	-2%	-6%	i	-7%
COc1ccc(N2CCN(c3cc(C)c4ccc(C)cc4n3)CC2)cc1	?	-6%	-23%	21µM*	i	6%
NNC(=O)c1csc(Cc2c(Cl)sc3ccc(Cl)cc23)n1	i	-8%	-18%	1%	i	-10%
C=CC[C@@H](CC(=O)N[C@@H](CO)Cc1ccccc1)C(=O)N[C@H](COC(=O)[C@@H](CC=C)CC(=O)OC(C)(C)C)Cc1c[nH]c2ccccc12	i	?	?	16µM*	i	?
Cc1cc(C)c(C(N)=O)c(SCC(=O)c2cc(C)n(-c3cc(C)on3)c2C)n1	?	-5%	-2%	21µM*	i	?
CC(=O)Nc1cccc(Oc2nc(NCC3CC3)nc3ccsc23)c1	?	-29%	-22%	nt	i	nt
Clc1ccccc1CNc1nc2ccccc2n2cnnc12	i	14%	5%	-2%	i	0%
SMILES	KB-V1 cytotox	HT1080 IDH1KD tx	HT1080-NT tox	MCF10A rerep	KB-3-1 tox	SW480 rereplic
CN(C)c1ccc(-c2[nH][nH]c(=O)c2NC(=O)c2ccccn2)cc1	i	21µM*	?	nt	i	nt
CC(=O)Nc1nn(C)c2nc3cc(C)ccc3cc12	i	-1%	0%	7%	i	12%
CCCCn1c(=NC(=O)c2ccco2)c(C(=O)OCC)cc2c(=O)n3cccc(C)c3nc21	i	0%	-2%	6.5µM*	i	18µM*
CCOc1ccc(C(=O)N/N=C/c2cc([N+](=O)[O-])cs2)cc1	i	-2%	-4%	5%	i	4%
CC(=O)C1=C(O)CCC1=NCCc1ccccc1	i	11%	13%	21µM*	i	?
O=C(Cn1cnc2c(nnn2Cc2ccc(F)cc2)c1=O)N1CCN(c2ccccc2)CC1	9.2µM*	5%	-2%	9%	i	-13%
Cc1cc(C(=O)N/N=C/c2cc(Br)ccc2OC(=O)c2ccccc2)n[nH]1	i	8.2µM*	?	22%	i	?
CCOC(=O)N1CCC(NC(=O)c2cc(S(=O)(=O)N3CCc4ccccc43)cn2C)CC1	3.3µM*	-3%	4%	0%	?	-1%
CCC(C)C(=O)NCCc1ccc(S(N)(=O)=O)cc1 (configuration not stated)	i	5%	16%	-6%	i	2%
COc1ccc(NC(=O)CSCc2cc(=O)n3c(C)csc3n2)cc1	i	13%	4%	2%	i	-2%
Cc1ccc2cc(CN(CC3CCCO3)C(=S)Nc3ccccc3)c(=O)[nH]c2c1C (configuration not stated)	2.3µM*	?	?	2.6µM*	7.3µM*	5.2µM*
CCC12CCCN3CCc4c(n(c5ccccc45)C(O)(C(=O)OC)C1)C32 (configuration not stated)	i	3%	-20%	1%	i	-18%
C=CCOc1nc2c(c(=O)n(Cc3ccc(Cl)c(Cl)c3)c(=O)n2C)n1C	?	7%	5%	?	i	1%
COc1ccc(C(=O)N(C)Cc2cnn(Cc3ccccc3)c2)cc1S(=O)(=O)N1CCOCC1	i	5.8µM*	5.8µM*	3.7µM*	5.8µM*	4.1µM*
Cc1occc1C(=O)N/N=C/c1ccc(-c2ccccc2)cc1	13µM*	6.5µM*	9.2µM*	14%	21µM*	18%
Cc1ccc(-c2nnc(SCC(=O)Nc3ccccc3N3CCOCC3)o2)cc1	13µM*	28%	9%	7%	i	-2%

High-throughput results as filed in PubChem.
